Results taken from PubChem BioAssay (NCATS).
Values joined by “and” are separate entries in the source; they are usually repeats but may differ in a detail not shown here. Equal entries are not always repeated. Unmarked numbers belong to inactive results. Inconclusive results are not listed. Entries that show only a call come without a potency. Active and inactive are the calls of the source. Unless noted, the call rests on the fitted dose curve; in most records, active means well fitted curve in the direction sought with a large enough effect; inconclusive means small, poorly fitted or top-dose-only effect, or another doubt; inactive means no such curve, though single readings can be large; an effect the other way counts as inactive or inconclusive.

What was measured:
[1] = qHTS for differential inhibitors of proliferation of Plasmodium falciparum line 7G8 (AID 1815);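 further: parasite growth measured after three days of incubation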; further: potency means the concentration at half of the fitted maximal effect
[2] = qHTS for differential inhibitors of proliferation of Plasmodium falciparum line GB4 (AID 1816); conditions: Potency: Plasmodium falciparum GB4 proliferation inhibition;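 further: parasite growth measured after 72 h incubation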; further: potency means the concentration at half of the fitted maximal effect
[3] = qHTS for differential inhibitors of proliferation of Plasmodium falciparum line 3D7 (AID 1876); further: potency means the concentration at half of the fitted maximal effect
[4] = qHTS for differential inhibitors of proliferation of Plasmodium falciparum line D10 (AID 1877);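 further: parasites grown with compound for 72 h before DNA staining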; further: potency means the concentration at half of the fitted maximal effect
[5] = qHTS for differential inhibitors of proliferation of Plasmodium falciparum line Dd2 (AID 1882); conditions: Potency: Plasmodium falciparum Dd2 proliferation inhibition; further: nearly all actives have a fitted effect of over 65% in size; further: potency means the concentration at half of the fitted maximal effect
Outline: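 Dd2-infected erythrocytes (0.3% parasitemia, 2.5% hematocrit final) incubated with compound 72 h at 37 C, 5% CO2; lysed with saponin/Triton buffer containing SYBR Green I, incubated overnight in the dark, then read by fluorescence (485/535 nm). Normalized to 0.29 uM artemisinin and DMSO.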

[6] = qHTS for differential inhibitors of proliferation of Plasmodium falciparum line HB3 (AID 1886); conditions: Potency: Plasmodium falciparum HB3 proliferation inhibition;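 further: parasites grown with compound for 72 h before SYBR Green readout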; further: potency means the concentration at half of the fitted maximal effect
[7] = Validation screen for inhibitors of Lassa infection (AID 463096; calls by dose curve)
[8] = target: Rap guanine nucleotide exchange factor 3 (Homo sapiens) (UniProt O95398); experiment: Confirmatory qHTS for agonist of cAMP-regulated guanine nucleotide exchange factor 3 (EPAC1) (AID 1645881);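 further: EPAC1 catalysed release of BODIPY-GDP from Rap1B seen as fluorescence loss; nearly all actives have a fitted effect of over 75% in size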
Chain of Rap guanine nucleotide exchange factor 3 (Homo sapiens) (O95398 whole entry, looked up): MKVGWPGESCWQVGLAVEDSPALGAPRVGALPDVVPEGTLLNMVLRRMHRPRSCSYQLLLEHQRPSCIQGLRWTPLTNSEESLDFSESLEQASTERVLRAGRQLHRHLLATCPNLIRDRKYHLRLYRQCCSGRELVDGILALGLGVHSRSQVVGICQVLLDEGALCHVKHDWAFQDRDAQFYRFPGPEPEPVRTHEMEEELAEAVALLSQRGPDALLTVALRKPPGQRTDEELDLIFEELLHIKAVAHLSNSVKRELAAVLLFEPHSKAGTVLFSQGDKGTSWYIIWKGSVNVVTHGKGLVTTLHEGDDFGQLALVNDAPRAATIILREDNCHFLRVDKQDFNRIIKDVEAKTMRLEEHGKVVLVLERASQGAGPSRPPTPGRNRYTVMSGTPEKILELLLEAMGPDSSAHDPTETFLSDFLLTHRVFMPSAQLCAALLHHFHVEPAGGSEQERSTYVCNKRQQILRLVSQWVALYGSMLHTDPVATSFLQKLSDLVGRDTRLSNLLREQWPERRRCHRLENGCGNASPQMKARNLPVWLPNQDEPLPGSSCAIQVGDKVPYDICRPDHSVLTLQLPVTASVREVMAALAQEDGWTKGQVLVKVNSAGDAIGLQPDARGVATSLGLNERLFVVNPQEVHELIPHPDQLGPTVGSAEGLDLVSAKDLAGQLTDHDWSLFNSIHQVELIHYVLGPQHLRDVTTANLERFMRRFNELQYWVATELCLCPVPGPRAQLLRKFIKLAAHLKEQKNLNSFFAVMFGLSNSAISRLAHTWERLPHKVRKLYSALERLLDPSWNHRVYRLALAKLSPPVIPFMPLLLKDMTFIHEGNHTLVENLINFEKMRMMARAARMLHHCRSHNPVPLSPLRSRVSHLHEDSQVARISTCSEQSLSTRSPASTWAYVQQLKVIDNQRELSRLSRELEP

[9] = target: Rap guanine nucleotide exchange factor 4 (Homo sapiens) (UniProt Q8WZA2); experiment: Confirmatory qHTS for agonist of cAMP-regulated guanine nucleotide exchange factor 4 (EPAC2) (AID 1645884);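 further: nucleotide exchange releases bodipy-GDP from Rap1 and this lowers its fluorescence; nearly all actives have a fitted effect of over 65% in size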
Chain of Rap guanine nucleotide exchange factor 4 (Homo sapiens) (Q8WZA2 whole entry, looked up): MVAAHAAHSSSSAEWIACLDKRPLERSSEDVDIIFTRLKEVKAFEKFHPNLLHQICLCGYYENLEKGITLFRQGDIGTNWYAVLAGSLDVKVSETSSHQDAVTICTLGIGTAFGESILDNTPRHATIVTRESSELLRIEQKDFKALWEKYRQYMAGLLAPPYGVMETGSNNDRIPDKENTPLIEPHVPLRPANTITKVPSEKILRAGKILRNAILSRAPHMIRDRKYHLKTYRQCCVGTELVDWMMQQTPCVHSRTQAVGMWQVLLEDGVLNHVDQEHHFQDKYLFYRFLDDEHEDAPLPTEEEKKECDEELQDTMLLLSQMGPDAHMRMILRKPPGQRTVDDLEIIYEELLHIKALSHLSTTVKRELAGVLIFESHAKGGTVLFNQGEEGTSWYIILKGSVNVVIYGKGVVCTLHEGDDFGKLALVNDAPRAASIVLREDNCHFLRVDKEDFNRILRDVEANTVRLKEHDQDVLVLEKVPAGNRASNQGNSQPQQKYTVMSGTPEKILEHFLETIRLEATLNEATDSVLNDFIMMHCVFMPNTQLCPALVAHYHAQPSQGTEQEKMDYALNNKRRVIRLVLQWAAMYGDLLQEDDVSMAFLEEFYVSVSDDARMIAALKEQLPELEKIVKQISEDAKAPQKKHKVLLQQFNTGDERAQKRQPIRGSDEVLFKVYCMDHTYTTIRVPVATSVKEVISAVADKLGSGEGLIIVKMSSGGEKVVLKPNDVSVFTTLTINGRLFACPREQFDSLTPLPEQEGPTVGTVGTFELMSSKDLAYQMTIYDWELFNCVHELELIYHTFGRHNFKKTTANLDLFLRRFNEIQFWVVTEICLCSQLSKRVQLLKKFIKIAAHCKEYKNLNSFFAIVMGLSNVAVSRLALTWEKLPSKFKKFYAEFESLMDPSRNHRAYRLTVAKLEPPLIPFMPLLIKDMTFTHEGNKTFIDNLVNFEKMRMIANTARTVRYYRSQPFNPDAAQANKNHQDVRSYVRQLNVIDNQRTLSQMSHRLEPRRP

[10] = target: Rap guanine nucleotide exchange factor 4 (Homo sapiens) (UniProt Q8WZA2); experiment: Confirmatory qHTS for antagonist of cAMP-regulated guanine nucleotide exchange factor 4 (EPAC2) (AID 1645885); further: nearly all actives have a fitted effect of over 25% in size; further: potency means the concentration at half of the fitted maximal effect
[11] = target: Nuclear receptor subfamily 1 group I member 3 (Homo sapiens) (UniProt Q14994); experiment: Primary qHTS for antagonist of constitutive androstane receptor (CAR) against the NCATS DSHEA and TCM libraries (AID 1794836);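 further: HepG2 cells stably expressing hCAR with CYP2B6 luciferase reporter stimulated by CITCO; series mostly up to about 40 µM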
Chain of Nuclear receptor subfamily 1 group I member 3 (Homo sapiens) (Q14994 whole entry, looked up): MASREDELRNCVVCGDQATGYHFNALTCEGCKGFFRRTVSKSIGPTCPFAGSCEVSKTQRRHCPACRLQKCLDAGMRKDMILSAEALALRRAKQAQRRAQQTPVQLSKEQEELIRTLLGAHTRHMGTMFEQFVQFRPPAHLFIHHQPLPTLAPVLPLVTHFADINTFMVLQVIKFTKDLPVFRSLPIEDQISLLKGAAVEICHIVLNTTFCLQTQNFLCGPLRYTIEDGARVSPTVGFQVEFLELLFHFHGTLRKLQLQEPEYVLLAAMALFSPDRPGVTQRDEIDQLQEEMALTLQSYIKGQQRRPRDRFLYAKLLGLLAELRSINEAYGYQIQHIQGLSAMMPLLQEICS
Outline: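 Antagonist mode: CAR reporter luminescence (ONE-Glo) in HepG2-CYP2B6-hCAR cells stimulated with 48 uM CITCO (final) over 24 h at 37 C, compounds titrated; viability read first by CellTiter-Fluor fluorescence.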

[12] = target: Nuclear receptor subfamily 1 group I member 3 (Homo sapiens) (UniProt Q14994); experiment: Primary qHTS for agonist of constitutive androstane receptor (CAR) against the NCATS DSHEA and TCM libraries (AID 1794839); conditions: Potency: CAR antagonist co-added at 0.75 µM unless noted;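 further: HepG2 cells expressing human CAR with a CYP2B6 reporter plus PK11195 antagonist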
Outline: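 Concentration–response screen in HepG2-CYP2B6-hCAR cells under 0.75 µM PK11195; 24 h exposure; luminescent reporter signal with multiplexed fluorescent viability.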

[13] = target: Nuclear receptor subfamily 1 group I member 2 (Homo sapiens) (UniProt O75469); experiment: Dual reporter qHTS for antagonist of Pregnane X Receptor (hPXR) against the NCATS DSHEA and TCM libraries: Luminescence Readout (AID 1920060)
Chain of Nuclear receptor subfamily 1 group I member 2 (Homo sapiens) (O75469 whole entry, looked up): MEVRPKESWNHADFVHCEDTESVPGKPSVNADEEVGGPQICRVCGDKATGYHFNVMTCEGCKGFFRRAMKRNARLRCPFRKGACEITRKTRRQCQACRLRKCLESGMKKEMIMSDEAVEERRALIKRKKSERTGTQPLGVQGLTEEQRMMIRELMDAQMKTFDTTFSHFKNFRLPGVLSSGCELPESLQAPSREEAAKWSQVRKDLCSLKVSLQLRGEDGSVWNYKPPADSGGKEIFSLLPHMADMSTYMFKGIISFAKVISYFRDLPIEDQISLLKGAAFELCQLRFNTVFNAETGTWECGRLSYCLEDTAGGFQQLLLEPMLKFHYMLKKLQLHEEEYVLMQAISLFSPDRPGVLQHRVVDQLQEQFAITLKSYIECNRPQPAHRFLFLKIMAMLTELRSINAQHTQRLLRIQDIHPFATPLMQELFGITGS
Outline: (§1)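 Rifampicin-stimulated (2 uM final) hPXR-luciferase HepG2 cells were treated for 24 h with DSNP/TCM substances. Viability came from CellTiter-Fluor fluorescence, reporter activity from ONE-Glo luminescence.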

[14] = Dual reporter qHTS for antagonist of Pregnane X Receptor (hPXR) against the NCATS DSHEA and TCM libraries: Fluorescence Readout (AID 1920061)
Outline: as §1

[15] = target: Cytochrome P450 2D6 (Homo sapiens) (UniProt P10635); experiment: qHTS for inhibitors of CYP2D6 against the NCATS DSHEA and TCM libraries (AID 1919972); further: potency means the concentration at half of the fitted maximal effect
Chain of Cytochrome P450 2D6 (Homo sapiens) (P10635 whole entry, looked up): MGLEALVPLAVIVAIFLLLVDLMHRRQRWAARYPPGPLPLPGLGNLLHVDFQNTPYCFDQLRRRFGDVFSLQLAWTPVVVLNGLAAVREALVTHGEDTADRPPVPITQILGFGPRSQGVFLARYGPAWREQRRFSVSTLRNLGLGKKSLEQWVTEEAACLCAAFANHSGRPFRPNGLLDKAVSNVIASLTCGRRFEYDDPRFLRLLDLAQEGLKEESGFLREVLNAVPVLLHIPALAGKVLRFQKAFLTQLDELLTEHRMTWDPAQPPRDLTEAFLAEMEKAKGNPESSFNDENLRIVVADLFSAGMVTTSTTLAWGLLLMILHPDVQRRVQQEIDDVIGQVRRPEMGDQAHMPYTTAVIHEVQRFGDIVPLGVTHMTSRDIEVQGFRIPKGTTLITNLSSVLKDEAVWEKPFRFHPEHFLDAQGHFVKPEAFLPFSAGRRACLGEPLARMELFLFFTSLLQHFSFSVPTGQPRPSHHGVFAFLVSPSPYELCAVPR
Outline: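 Luminescent P450-Glo read-out of CYP2D6 turnover of a luciferin substrate after NADPH-driven reaction of 30-45 min at room temperature. Compounds were first preincubated 15 min with enzyme at titrated concentrations; quinidine was the intraplate control.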

[16] = target: Cytochrome P450 1A2 (Homo sapiens) (UniProt P05177); experiment: qHTS for inhibitors of CYPIA2 against the NCATS DSHEA and TCM libraries (AID 1919976); further: potency means the concentration at half of the fitted maximal effect
Outline: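 Human CYP1A2 with pro-luciferin substrate (typically 100 mM KPO4), 15 min preincubation with compound, then 1x NADPH regeneration for 30-45 min at room temperature in the dark. Luciferin quantified by luciferase luminescence; furafylline intraplate control.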

[17] = target: Androgen receptor (Homo sapiens) (UniProt P10275); experiment: qHTS assay for small molecule agonists of androgen receptor signaling (AID 588515; active means well fitted curve in the direction sought with a large enough effect in the signal ratio, with a control signal flat; the % refers to the signal ratio); conditions: AR-UAS-bla HEK293, beta-lactamase ratio, agonist 16 h; stronger effect = higher value
Chain of Androgen receptor (Homo sapiens) (P10275 whole entry, looked up): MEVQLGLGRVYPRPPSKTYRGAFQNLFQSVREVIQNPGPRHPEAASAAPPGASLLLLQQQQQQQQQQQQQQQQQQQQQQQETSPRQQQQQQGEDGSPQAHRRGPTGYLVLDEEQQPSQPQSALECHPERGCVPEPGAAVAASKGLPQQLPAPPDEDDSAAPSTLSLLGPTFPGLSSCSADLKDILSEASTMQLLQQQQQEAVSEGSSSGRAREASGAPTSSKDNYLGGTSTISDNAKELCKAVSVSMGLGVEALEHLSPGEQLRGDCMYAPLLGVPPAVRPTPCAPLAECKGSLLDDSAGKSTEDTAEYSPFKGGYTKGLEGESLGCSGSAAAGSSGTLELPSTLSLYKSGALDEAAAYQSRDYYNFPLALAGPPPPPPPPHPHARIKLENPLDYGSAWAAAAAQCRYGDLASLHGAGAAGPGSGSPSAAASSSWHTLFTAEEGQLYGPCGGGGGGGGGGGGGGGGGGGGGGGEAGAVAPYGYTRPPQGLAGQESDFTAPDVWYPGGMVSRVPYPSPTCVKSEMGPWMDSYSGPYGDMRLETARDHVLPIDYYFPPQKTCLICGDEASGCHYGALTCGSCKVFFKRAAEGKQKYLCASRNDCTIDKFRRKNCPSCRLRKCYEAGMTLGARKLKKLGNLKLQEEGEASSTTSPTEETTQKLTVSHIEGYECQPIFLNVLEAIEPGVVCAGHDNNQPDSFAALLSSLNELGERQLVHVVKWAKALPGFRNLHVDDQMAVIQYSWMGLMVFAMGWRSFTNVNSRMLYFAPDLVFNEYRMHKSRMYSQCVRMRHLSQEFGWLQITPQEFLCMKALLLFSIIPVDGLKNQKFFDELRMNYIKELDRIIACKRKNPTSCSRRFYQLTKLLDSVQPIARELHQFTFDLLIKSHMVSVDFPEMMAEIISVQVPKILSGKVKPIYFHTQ
Outline: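 EC50 and efficacy came from Hill fits of titrations (up to 92 uM) normalized to 30 nM R1881 as 100% and DMSO as 0%. Compound exposure was 16 h at 37 C on AR-UAS-bla HEK293 cells, with a 405/460/530 nm CCF4 fluorescence read.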

[18] = target: Androgen receptor (Homo sapiens) (UniProt P10275); experiment: qHTS assay for small molecule antagonists of androgen receptor signaling (AID 588516; active means well fitted curve in the direction sought with a large enough effect in the signal ratio, with a control signal flat, not every such curve was filed as active; the % refers to the signal ratio; further: potency means the concentration at half of the fitted maximal effect)
Outline: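 Compounds tested in titration against 10 nM R1881 in AR-responsive bla reporter HEK 293 cells; CCF4 fluorescence (460/530 nm) after 16 h exposure gave IC50 and efficacy.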

[19] = tested on: HIV-1 nucleocapsid protein NCp7 (binding to TG oligonucleotide); experiment: HIV Nucleocapsid (AID 346; call rule not given here;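 further: potency means the concentration at half of the fitted maximal effect; potency is for inhibitors that block NC binding and lower polarization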); conditions: HIV-1 NC / fluorescein-TGTGTGTG probe, fluorescence polarization
Outline: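 Inhibition of nucleocapsid binding to single-stranded 5'-TGTGTGTG probe (10 nM) was measured by fluorescence polarization after 1 hr at room temperature with 100 nM protein under high-salt, zinc-containing, reducing conditions.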

[20] = target: Muscarinic acetylcholine receptor M1 (Rattus norvegicus) (UniProt P08482); experiment: qHTS Assay for Antagonists of Acetylcholine Muscarinic M1 Receptor: Kinetic Measurement of Intracellular Calcium Response (AID 943); further: series mostly up to about 35 µM; nearly all actives have a fitted effect of over 75% in size
Chain of Muscarinic acetylcholine receptor M1 (Rattus norvegicus) (P08482 whole entry, looked up): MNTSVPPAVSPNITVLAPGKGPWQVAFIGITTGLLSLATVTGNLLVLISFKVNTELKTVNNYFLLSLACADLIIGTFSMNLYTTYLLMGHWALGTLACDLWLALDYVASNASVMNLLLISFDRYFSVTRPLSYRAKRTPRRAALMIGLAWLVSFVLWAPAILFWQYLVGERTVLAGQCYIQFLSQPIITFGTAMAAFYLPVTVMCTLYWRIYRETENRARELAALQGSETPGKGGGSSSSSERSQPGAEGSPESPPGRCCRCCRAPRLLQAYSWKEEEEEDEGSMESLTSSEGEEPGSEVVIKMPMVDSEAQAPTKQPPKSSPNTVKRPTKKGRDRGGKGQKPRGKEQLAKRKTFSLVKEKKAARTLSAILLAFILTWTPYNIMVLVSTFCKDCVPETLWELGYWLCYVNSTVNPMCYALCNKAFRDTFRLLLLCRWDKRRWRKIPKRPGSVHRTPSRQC
Outline: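 CHO cells expressing rat M1 receptor, Fluo-4 loaded, preincubated 10 min with compound, then stimulated with EC80 carbachol (100 nM final). Kinetic calcium fluorescence over 4 min; response taken as peak over basal signal.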

SMILES: C[C@]12CC[C@H](O)CC1=CCC1C2CC[C@]2(C)C(=O)CC[C@@H]12 (some centres undefined)
- Potency [1]: inactive
- Potency [2]: inactive
- Potency [3]: inactive
- Potency [4]: inactive
- Potency [5]: inactive
- Potency [6]: inactive
- Potency [7]: inactive

SMILES: O=C1c2ccccc2-c2cccc3cccc1c23
- Potency [8]: inactive
- Potency [9]: inactive
- Potency [10]: inactive

SMILES: COc1cc2c(cc1-c1cc3cc4ccoc4cc3oc1=O)OCO2
- Potency [8]: inactive
- Potency [9]: inactive
- Potency [10]: 0.987 µM (active)

SMILES: COc1ccc2c(c1O)-c1c(OC)c(OC)cc3c1[C@H](C2)N(C)CC3
- Potency [11]: inactive
- Potency [12]: inactive
- outcome [13]: inactive
- outcome [14]: inactive

SMILES: C=CCc1ccc2c(c1)OCO2
- Potency [12]: inactive
- Potency [15]: inactive
- Potency [16]: 15.8 µM (active)
- outcome [13]: inactive
- outcome [14]: inactive

SMILES: CCc1cccc(CC)c1N(COC)C(=O)CCl
- activation [17]: -10.2% and -10.1%
- Potency [18]: 44.7 µM (active)

SMILES: CC(C)C[C@H]1C(=O)N2CCCC2[C@]2(O)O[C@](NC(=O)[C@@H]3C=C4c5cccc6[nH]c(Br)c(c56)C[C@H]4N(C)C3)(C(C)C)C(=O)N12 (some centres undefined)
- Potency [1]: 0.891 µM (active)
- Potency [2]: 1.78 µM (active)
- Potency [3]: 2 µM (active)
- Potency [4]: 2.51 µM (active)
- Potency [5]: 2 µM (active)
- Potency [6]: 1.58 µM (active)
- Potency [7]: inactive

SMILES: COCC(=O)N1CCC2(CCCN(Cc3ccncc3)C2)CC1
- Potency [19]: > 20 µM

SMILES: CC(C)NC(=O)N1CCC2(CC1)CCN(C(=O)Oc1ccccc1)CC2
- Potency [19]: > 20 µM

SMILES: COc1cc2c(cc1O)CC1c3c(cc(O)c(OC)c3-2)CCN1C (centres undefined)
- Potency [11]: inactive
- Potency [15]: 11.2 µM (active)
- Potency [16]: 3.98 µM (active)
- outcome [13]: inactive
- outcome [14]: inactive

SMILES: O=S1OCC2C(CO1)C1(Cl)C(Cl)=C(Cl)C2(Cl)C1(Cl)Cl (centres undefined)
- activation [17]: -11.1%
- Potency [18]: inactive

SMILES: O=C(c1ccco1)N1CCC[C@@]2(CCN(Cc3ccncc3)C2)C1
- Potency [19]: > 20 µM

SMILES: NC[C@H](O)c1ccc(O)cc1
- Potency [20]: inactive

SMILES: COc1ccc(OC)c([C@H](O)[C@H](C)N)c1
- Potency [20]: inactive

SMILES: CS(=N)(=O)CC[C@@H](N)C(=O)O (some centres undefined)
- Potency [20]: inactive
